Reference: PubChem BioAssay (Tox21)
Activity calls are given as the source filed them. Calls follow the shape of the dose curve; as a rule, active = well fitted inhibition curve with a large enough effect in the repeat runs (not every such curve was filed as active); inconclusive = weak or mixed curves; inactive = flat fitted curve, though single readings scatter.

target: Thyrotropin-releasing hormone receptor (Homo sapiens) (UniProt P34981); experiment: qHTS assay to identify small molecule antagonists of the thyrotropin-releasing hormone receptor (TRHR) signaling pathway (AID 1346877); details: TRHR-HEK293, TRH-induced calcium fluorescence, antagonist mode; series mostly up to 51.3 µM
Sequence (P34981 whole entry, looked up): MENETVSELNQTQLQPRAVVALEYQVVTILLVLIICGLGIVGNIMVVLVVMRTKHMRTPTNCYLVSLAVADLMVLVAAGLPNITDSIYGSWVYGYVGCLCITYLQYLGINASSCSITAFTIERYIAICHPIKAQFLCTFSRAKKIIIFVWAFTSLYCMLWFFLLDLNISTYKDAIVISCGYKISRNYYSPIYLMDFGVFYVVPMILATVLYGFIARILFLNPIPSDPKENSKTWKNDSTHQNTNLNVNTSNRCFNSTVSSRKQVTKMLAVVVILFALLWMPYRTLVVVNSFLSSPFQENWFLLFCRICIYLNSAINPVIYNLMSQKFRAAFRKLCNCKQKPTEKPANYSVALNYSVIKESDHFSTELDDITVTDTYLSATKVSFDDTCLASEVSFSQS
From the text: National Center for Advancing Translational Sciences [NCATS]
NIH Chemical Genomics Center [NCGC]
U.S. Environmental Protection Agency [EPA]
National Institutes of Environmental Health Sciences [NIEHS]
National Toxicology Program [NTP]
U.S. Food and Drug Administration [FDA]
Thyrotropin-releasing hormone (TRH) receptor (TRHR) is a G-protein-coupled receptor which binds the tripeptide thyrotropin releasing hormone. TRHR is found in the brain and, when bound by TRH, acts (through phospholipase C) to increase intracellular inositol trisphosphate. It plays a crucial role in the anterior pituitary where it controls the synthesis and secretion of thyroid stimulating hormone and prolactin. The TRHR-Hek293 assay is a cell-based assay, and it has the potential to screen G protein-coupled receptors. A compound/drug can either activate (agonist) or suppress (antagonist) GPCRs that can be monitored by levels of intracellular calcium. In this assay, the Tox21 10K compound library was screened to identify potential TRHR antagonists.
Tox21 Assay Protocol Summary:
The TRHR-Hek293 cells were dispensed at 1500cells/4uL/well in 1536-well black-clear bottom plates using a Multidrop dispenser. After the assay plates were incubated at a 37 C/5% CO2 incubator for 18 hours, 4 uL of Dye-Loading Solution was added to each well. The plates were incubated at 37 C for 2 hours. For agonist mode, 23 nL of compounds dissolved in DMSO, positive controls or DMSO only was transferred to the assay plate by a pin tool. The fluorescence intensity in the plates was measured using FDSS 7000EX kinetic plate reader for 3 min at 1 sec intervals. For antagonist mode, 23 nL of compounds dissolved in DMSO, positive controls or DMSO only was transferred to the assay plate by a pin tool. After 5 min incubation at room temperature, 1 uL of TRH was added on the top of the cell/compound mixtures to achieve a final agonist concentration of 1 nM. The fluorescence intensity in the plates was measured using FDSS 7000EX kinetic plate reader for 3 min at 1 sec intervals. Each test compound was measured at 15 concentrations and in triplicates.

SMILES | outcome
O=C(O)/C=C/C(=O)O | inactive
OCc1cccc(Oc2ccccc2)c1 | inactive
COc1ccc(CCC(C)=O)cc1 | inactive
Cc1ccc([N+](=O)[O-])cc1S(=O)(=O)O | inactive
CCCCOC(=O)c1ccc(N)cc1 | inactive
CNC(=O)Oc1ccc2c(c1)[C@]1(C)CCN(C)[C@@H]1N2C | inactive
CN(C)CCOC(=O)COc1ccc(Cl)cc1 | inactive
CC(CCO)CC(C)(C)C (stereo not given) | inactive
O=C(O)c1ccc(C(=O)O)c(C(=O)O)c1 | inactive
NC(=S)NNC(N)=S | inactive
CCCCCCCC=O | inactive
CC(=O)CC(C)(C)O | inactive
CCO[Si](CCC#N)(OCC)OCC | inactive
CCOC(=O)c1ccc(N)cc1 | inactive
c1ccc(Oc2ccccc2)cc1 | inactive
CC1(C)CC(N)CC(C)(CN)C1 (stereo not given) | inactive
O=C(O)CCCCCCCCC(=O)O | inactive
COc1cc(OC)c(C(=O)CCCN2CCCC2)c(OC)c1 | inactive
CC(C)(C)c1cc(Cc2cc(C(C)(C)C)c(O)c(C(C)(C)C)c2)cc(C(C)(C)C)c1O | inactive
CC(=O)c1ccc(O)cc1 | inactive

SMILES | outcome
C=CCCCCCCCCC(=O)O | inactive
CCOCCOCCOCCO | inactive
C[Si]1(C)O[Si](C)(C)O[Si](C)(C)O[Si](C)(C)O1 | inactive
C=CC(=O)OCCC(=O)O | inactive
Cc1ccc(C(C)C)c(O)c1 | inactive
O=C(O)Cn1c(=O)n(Cc2ccc(Br)cc2F)c(=O)c2ccc(Cl)cc21 | inactive
COc1ccccc1OCC(O)CO (stereo not given) | inactive
O=[N+]([O-])c1ccc2nc[nH]c2c1 | inactive
O=C(O)c1ccc(S(=O)(=O)N(Cl)Cl)cc1 | inactive
CCc1ccccc1CC | inactive
CCCCCCCCCCN | inactive
OC1C(O)C(O)C(O)C(O)C1O (stereo not given) | inactive
CCCCCCCO | inactive
CC1(C)OC[C@@H]2O[C@@]3(C(=O)O)OC(C)(C)O[C@H]3[C@@H]2O1 | inactive
C=C(C)CNCC | inactive
CC(=O)OC1CC(C)OC(C)O1 (stereo not given) | inactive
CN(C)c1ccc(O)c2c1C[C@H]1C[C@H]3[C@H](N(C)C)C(=O)C(C(N)=O)=C(O)[C@@]3(O)C(=O)C1=C2O | inactive
COCCOC(=O)c1ccccc1C(=O)OCCOC | inactive
CCCCCCCCCCCCCCCCO | inactive
CC1(C)S[C@@H]2[C@H](NC(=O)COc3ccccc3)C(=O)N2[C@H]1C(=O)O | inactive
